The list is not random: actives were taken first. Their share in the collection is about 5.7%.
GRIN3A LBD mod: modulates the human NR3A ligand-binding domain. NR3A LBD differential scanning fluorimetry, Tm shift; 0% = protein alone, 100% = glycine-bound protein. 340,000 tested, 2.5% active. AID 1259313. Tm shift relative to glycine control, % at 25 µM;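 active = melting temperature shift of at least 10% of the positive control shift, at one fixed dose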
Myeloid diff MLP: myeloid differentiation induction | ER-HoxA9 myeloid progenitors, lysozyme-GFP differentiation, flow cytometry | AID 624256 | 360,000 tested, 1% active | calls only at 10 µM;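 active = normalized GFP-positive differentiation at or above the plate's own cutoff, the solvent-only control mean plus 3 SD; inconclusive = no clear call, values can overlap the other calls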;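 also: cells exposed to compound for four days before flow analysis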
MPTP inh: inhibitors of mitochondrial permeability transition pore; isolated mouse mitochondria, Ca2+ swelling absorbance, 30 min; inhibition, % at 10 µM; 360,000 tested, 1.4% active;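 active = inhibition of 50% or more, scaled per plate between neutral and stimulator controls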
FAS TE block: inhibitors of human fatty acid synthase thioesterase domain | AID 602261 | P49327 | inhibition, % at 15 µM | recombinant FAS-TE, OMFH fluorogenic substrate, fluorescence endpoint | 360,000 tested, 0.67% active;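 active = compounds whose normalised, plate-corrected inhibition of enzyme fluorescence in the single-dose primary screen is 50% or more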
Target sequence (P49327 whole entry, looked up, the tested form may be a part): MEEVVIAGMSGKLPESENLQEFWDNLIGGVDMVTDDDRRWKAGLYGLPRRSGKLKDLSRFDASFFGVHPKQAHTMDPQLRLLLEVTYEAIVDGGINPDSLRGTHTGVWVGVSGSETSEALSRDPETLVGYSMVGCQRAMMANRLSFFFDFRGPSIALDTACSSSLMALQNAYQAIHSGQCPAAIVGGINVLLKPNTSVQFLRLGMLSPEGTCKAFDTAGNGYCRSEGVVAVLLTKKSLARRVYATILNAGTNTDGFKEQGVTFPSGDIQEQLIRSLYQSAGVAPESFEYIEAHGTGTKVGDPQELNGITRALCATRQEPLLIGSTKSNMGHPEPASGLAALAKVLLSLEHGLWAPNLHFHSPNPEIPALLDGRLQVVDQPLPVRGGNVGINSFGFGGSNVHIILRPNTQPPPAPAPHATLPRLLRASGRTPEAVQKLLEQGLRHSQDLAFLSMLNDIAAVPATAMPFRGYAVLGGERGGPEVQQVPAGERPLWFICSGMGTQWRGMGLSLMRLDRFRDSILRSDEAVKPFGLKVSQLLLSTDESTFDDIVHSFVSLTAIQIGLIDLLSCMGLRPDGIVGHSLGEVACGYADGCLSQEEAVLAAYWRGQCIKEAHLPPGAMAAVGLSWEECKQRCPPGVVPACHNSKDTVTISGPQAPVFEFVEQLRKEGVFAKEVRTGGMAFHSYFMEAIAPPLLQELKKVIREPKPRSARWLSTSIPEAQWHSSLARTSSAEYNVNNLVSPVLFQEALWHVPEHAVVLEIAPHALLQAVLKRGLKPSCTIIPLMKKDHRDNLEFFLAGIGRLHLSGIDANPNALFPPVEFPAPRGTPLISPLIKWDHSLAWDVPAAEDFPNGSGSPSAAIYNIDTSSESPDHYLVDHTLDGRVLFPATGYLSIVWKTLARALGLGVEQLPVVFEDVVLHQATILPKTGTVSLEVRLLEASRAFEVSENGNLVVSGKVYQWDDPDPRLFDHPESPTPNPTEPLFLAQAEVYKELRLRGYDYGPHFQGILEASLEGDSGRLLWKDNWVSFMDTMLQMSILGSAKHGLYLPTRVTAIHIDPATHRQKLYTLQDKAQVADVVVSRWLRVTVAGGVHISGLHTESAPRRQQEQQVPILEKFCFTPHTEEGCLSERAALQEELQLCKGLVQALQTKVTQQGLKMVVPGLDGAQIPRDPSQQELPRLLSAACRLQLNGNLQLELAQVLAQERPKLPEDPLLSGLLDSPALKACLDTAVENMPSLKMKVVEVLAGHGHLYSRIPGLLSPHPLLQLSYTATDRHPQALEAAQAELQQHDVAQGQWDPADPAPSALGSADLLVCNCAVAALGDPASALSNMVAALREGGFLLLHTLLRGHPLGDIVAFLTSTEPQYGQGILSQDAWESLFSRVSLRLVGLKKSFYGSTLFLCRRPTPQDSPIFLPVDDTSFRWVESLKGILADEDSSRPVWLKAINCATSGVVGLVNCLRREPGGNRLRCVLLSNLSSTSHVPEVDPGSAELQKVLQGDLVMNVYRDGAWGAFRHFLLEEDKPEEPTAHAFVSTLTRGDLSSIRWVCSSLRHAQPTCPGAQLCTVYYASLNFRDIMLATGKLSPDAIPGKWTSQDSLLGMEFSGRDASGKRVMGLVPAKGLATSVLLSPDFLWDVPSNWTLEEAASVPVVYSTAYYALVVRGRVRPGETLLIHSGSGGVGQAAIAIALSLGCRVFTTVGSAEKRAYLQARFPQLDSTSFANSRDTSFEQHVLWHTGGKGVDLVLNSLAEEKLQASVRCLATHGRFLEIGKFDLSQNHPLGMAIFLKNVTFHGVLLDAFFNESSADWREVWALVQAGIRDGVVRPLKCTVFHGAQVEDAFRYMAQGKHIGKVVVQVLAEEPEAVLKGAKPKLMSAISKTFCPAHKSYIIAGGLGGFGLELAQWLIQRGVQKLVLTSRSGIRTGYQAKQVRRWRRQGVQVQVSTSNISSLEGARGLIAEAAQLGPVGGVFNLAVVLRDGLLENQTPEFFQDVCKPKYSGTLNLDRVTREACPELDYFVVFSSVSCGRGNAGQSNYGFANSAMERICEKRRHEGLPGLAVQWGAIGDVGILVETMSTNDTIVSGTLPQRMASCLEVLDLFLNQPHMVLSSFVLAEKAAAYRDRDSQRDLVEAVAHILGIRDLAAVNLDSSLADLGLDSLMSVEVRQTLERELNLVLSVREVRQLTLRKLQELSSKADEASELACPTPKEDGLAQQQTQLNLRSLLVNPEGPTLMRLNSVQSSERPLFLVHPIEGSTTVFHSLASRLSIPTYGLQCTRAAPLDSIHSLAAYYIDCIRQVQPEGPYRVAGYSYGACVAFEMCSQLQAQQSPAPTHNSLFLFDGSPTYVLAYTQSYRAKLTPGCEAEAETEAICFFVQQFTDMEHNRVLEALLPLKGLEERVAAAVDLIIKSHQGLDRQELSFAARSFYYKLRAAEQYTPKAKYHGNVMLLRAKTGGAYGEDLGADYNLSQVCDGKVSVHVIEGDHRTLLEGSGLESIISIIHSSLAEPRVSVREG
rCAG RNA binder: molecules binding r(CAG) RNA repeats; r(CAG) RNA repeat, TO-PRO-1 dye displacement fluorescence; inhibition, % at 3 µM; 370,000 tested, 1.3% active; AID 651821;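 active = inhibition above the plate cutoff, the mean of all test compounds on that plate plus 3 SD, cut at about 35% in these data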;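 also: higher means more dye released from RNA so lower well fluorescence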
Each line names hits and unclear results; the compound was inactive in the other large screens.

C/C(=N\NC(=O)c1ccn(C)n1)c1ccc(NC(=O)c2cccc(F)c2)cc1	GRIN3A LBD mod 16
Fc1ccc2nc(N3CCOCC3)sc2c1	none
COc1ccc(N2C(=O)C3ON(C4SC(=S)N(C)C4(C)C)C(c4ccc([N+](=O)[O-])cc4)C3C2=O)cc1 (stereo not given)	none
CCOc1ccc2nc(NCCNC(=O)CC)c(C#N)cc2c1	Myeloid diff MLP active
CCN(CC(=O)Nc1c(F)cccc1F)C(=O)Cn1c(=O)cnc2ccccc21	none
CNC(=O)COC(=O)c1cc(SC)ccc1Cl	Myeloid diff MLP active
O=C(CCCSc1nc2ccccc2[nH]1)Nc1nnc(-c2ccccc2)o1	Myeloid diff MLP active
Cc1[nH]c(=O)[nH]c(=O)c1NC(=O)c1sc2nc3c(C)cccc3cc2c1N	Myeloid diff MLP active
COc1ccc(S(=O)(=O)Cc2ccccc2)cc1N	Myeloid diff MLP active
O=C(Nc1ccc(NC(=O)C2CCCCC2)cn1)c1ccco1	GRIN3A LBD mod 15.8
O=C(NCc1ccccc1Cl)C(=O)NCC1OCCN1S(=O)(=O)c1ccc(F)cc1 (stereo not given)	none (no result: Myeloid diff MLP)
Cc1ccc2[nH]cc(CCNC(=O)c3ccc4c(c3)OCO4)c2c1	none
Cc1cccc(NC(=O)C2SC(=Nc3c(C)cccc3C)C(C(=O)N3CCOCC3)=C2N)c1 (stereo not given)	none
CC(=O)N(Cc1ccccc1)c1nccs1	none (no result: GRIN3A LBD mod, Myeloid diff MLP, MPTP inh, FAS TE block)
C=CCN(c1ccccc1)S(=O)(=O)c1cccc(C(=O)Nc2ccc(N3CCOCC3)cc2)c1	none
O=C(Nc1ccc(OC(F)(F)F)cc1)Nc1cccnc1	GRIN3A LBD mod 11
O=C(CCCN1C(=O)/C(=C/c2ccc3c(c2)OCO3)SC1=S)Nc1cccc(C(=O)O)c1	rCAG RNA binder 51
COCCCNC(=O)[C@@H](Cc1ccccc1)NC(=O)[C@H]1O[C@@H](n2ccc(=O)[nH]c2=O)[C@H](O)[C@@H]1O	none (no result: GRIN3A LBD mod, Myeloid diff MLP, MPTP inh, FAS TE block)
CC(Oc1cccc(Cl)c1)C(=O)Nc1ccc(S(=O)(=O)N(C)C2CCN(C)CC2)cc1 (stereo not given)	Myeloid diff MLP active
CCOc1ccccc1C(=O)Nc1ccc(S(=O)(=O)Nc2nccc(C)n2)cc1	none
CCN1C(=O)/C(=C/C=C2/Sc3ccccc3N2CCO)SC1=S	none
COc1ccc(N2CCN(C(=O)CSc3nnc(C4CC4)n3C3CC3)CC2)cc1	none (no result: GRIN3A LBD mod)
Cc1ccc([N+](=O)[O-])cc1S(=O)(=O)NCCc1c(C)[nH]c2c(C)cccc12	GRIN3A LBD mod 33.0
c1ccc(NC2=Nc3ccccc3CS2)cc1	Myeloid diff MLP active
Cc1ccc(OCC(=O)Nc2ccc(N(C)C)cc2)cc1	none
Clc1ccc(-c2nnc3n2N=C(c2ccc(-c4ccccc4)cc2)CS3)c(Cl)c1	none (no result: GRIN3A LBD mod, Myeloid diff MLP, MPTP inh, FAS TE block)
C[C@H](O)[C@@H]1C(=O)N2CCc3c([nH]c4c(-c5ccccc5)cccc34)[C@@H]2C[C@@H]1N(C)C(=O)/C=C/c1ccccc1	none (no result: GRIN3A LBD mod, Myeloid diff MLP, MPTP inh, FAS TE block)
CC(=O)Nc1ccc(NC(=O)CSc2ccc(-c3cccnc3)nn2)cc1	none
Cc1ccc(NC(=O)COC(=O)Cn2nc(C)c([N+](=O)[O-])c2C)c([N+](=O)[O-])c1	none
C=CCNc1nc(NCc2ccc(N(C)C)cc2)c2sc(-c3ccccc3)cc2n1	Myeloid diff MLP active (no result: GRIN3A LBD mod)
OCCC(N1CCOCC1)C(O)(c1ccccc1)c1ccccc1 (stereo not given)	none (no result: GRIN3A LBD mod, Myeloid diff MLP, MPTP inh, FAS TE block)
O=C(NCCCO)c1ccc2nc(-c3ccco3)c(-c3ccco3)nc2c1	none
COc1cc2c(c3ccccc13)CCCC2=O	none
O=C(Nc1ccc(Cl)cc1)N(CCCN1CCOCC1)Cc1cccs1	none
N#CCC(=O)N/N=C/c1cn(Cc2ccc(Cl)cc2Cl)c2ccccc12	GRIN3A LBD mod 24
C[C@H](CO)N1C[C@H](C)[C@@H](CN(C)S(=O)(=O)c2ccc(F)cc2)Oc2ccc(NC(=O)Nc3ccc(C(F)(F)F)cc3)cc2C1=O	GRIN3A LBD mod 10.9
Cc1ccc(C(=O)N2CCC(N3CCC(C(=O)N4CCOCC4)CC3)CC2)cc1	none (no result: GRIN3A LBD mod)
COc1ccc(NC(C)=O)c([N+](=O)[O-])c1[N+](=O)[O-]	GRIN3A LBD mod 14
O=C(c1ccc(S(=O)(=O)N2CCOCC2)cc1)N1CCN(c2ccccc2F)CC1	none
C/C(CC(=O)Nc1ccc2c(c1)OCCO2)=N\NC(=O)COc1cccc(C)c1	Myeloid diff MLP active
COc1ccc(OCCCN2CCC(C(O)(c3ccccc3)c3ccccc3)CC2)cc1	none (no result: GRIN3A LBD mod, Myeloid diff MLP, MPTP inh, FAS TE block)
CC(O)c1cccc(NC(=O)Nc2cccc(NC(=O)Nc3cccc(C(C)O)c3)c2)c1 (stereo not given)	GRIN3A LBD mod 27
COc1cc(C)c(CNc2cc(C)cc(C)c2)cc1C	GRIN3A LBD mod 20
C/C(=N\NC(=O)c1cc(-c2cccc([N+](=O)[O-])c2)n[nH]1)c1ccc(F)cc1	GRIN3A LBD mod 62.6
Cc1nn(C)c(C)c1S(=O)(=O)N(CC(=O)N1CCc2ccccc21)c1ccc(C(C)C)cc1	Myeloid diff MLP active
CC(=O)Nc1ccc(N=Nc2ccc(O)cc2)cc1	GRIN3A LBD mod 15
COc1ccc(/C(N)=N/OC(=O)CN(C)S(=O)(=O)c2ccc(C)cc2)cc1	none
CC(=O)Nc1ccc2nc(NC(=O)COc3cccc(C)c3)sc2c1	GRIN3A LBD mod 11.0
CC(=O)Nc1ccc(SCCCC(=O)c2ccccc2)cc1	none
O=C(Nc1nccs1)c1cc(-c2ccccc2)nc2ccccc12	none
Cc1cc(NC(=O)c2ccc(NC(=O)c3cccs3)cc2)no1	GRIN3A LBD mod 14
COc1ccc(C2=CC3=C(Br)C(=O)C(C)(OC(=O)c4ccco4)C(=O)C3=CO2)cc1 (stereo not given)	Myeloid diff MLP active (no result: rCAG RNA binder)
O=[N+]([O-])c1ccc(C=NNc2ccccc2)cc1	GRIN3A LBD mod 34.0
CCCCC1=CC2=CC(=O)C(C)(OC(=O)CC)C(=O)C2=CN1CCOC (stereo not given)	GRIN3A LBD mod 61 (no result: rCAG RNA binder)
COc1ccc(-c2sc3ccccc3c2-c2ccc(O)cc2)cc1	GRIN3A LBD mod 14
Cc1cc(N)ccc1-n1nc2ccccc2n1	Myeloid diff MLP active
O=C(CC1CCCC1)N[C@H](C(=O)N1CCC[C@H]1C(=O)NC1CCCC1)c1ccccc1	none (no result: GRIN3A LBD mod, Myeloid diff MLP, MPTP inh, FAS TE block)
O=C(NCCc1ccccn1)c1c(-c2ccsc2)sc2ccccc12	Myeloid diff MLP active
COc1cc(/C=N/n2c(-c3ccccc3)n[nH]c2=S)ccc1O	none
COc1ccc(-c2cc(=O)[nH][nH]2)cc1OC	GRIN3A LBD mod 12.7
CC(C)C[C@H]1COc2cc(NCCO)ccc2S(=O)(=O)N1	none (no result: GRIN3A LBD mod, Myeloid diff MLP, MPTP inh, FAS TE block)
COC(=O)C1CN(Cc2cn(Cc3ccc(C)cc3)nn2)CCS(=O)(=O)N1Cc1ccc(C)cc1 (stereo not given)	none (no result: GRIN3A LBD mod, Myeloid diff MLP, MPTP inh, FAS TE block)
C[C@H](O)[C@@H]1C(=O)N2CCc3c([nH]c4cccc(-c5ccccc5)c34)[C@@H]2C[C@@H]1N(C)C(=O)c1ccco1	none (no result: GRIN3A LBD mod, Myeloid diff MLP, MPTP inh, FAS TE block)
CC(C)c1ccc(NC(=O)CN2C(=O)NC(Cc3c[nH]c4ccccc34)C2=O)cc1 (stereo not given)	GRIN3A LBD mod 13
CCn1cc(C(=O)O)c(=O)c2cc(F)c(N3CCN(C(=S)NC(=O)c4ccc(F)cc4)CC3)cc21	none
COc1ccc2sc(NC(=O)NC(=O)c3c(Cl)cccc3Cl)nc2c1	GRIN3A LBD mod 17.6
